Results reported in PubChem BioAssay.
Calls of active or inactive are those of the source. No stated cut-off is given here; in the data, active means fold change permeability below about 0.7 or above about 1.3; inactive means in between.

assay: modulators of brain endothelial barrier permeability, primary screen, cell-based, FITC-avidin fluorescence, HTS (AID 1963498); conditions: actives lie on both sides; further: test concentration not given here

Fold change permeability, active:
N=S(=O)(O)Cc1noc2ccccc12 1.9
C[C@H](N[C@@H](CCc1ccccc1)C(=O)O)C(=O)N1CCC[C@H]1C(=O)O 0.6
Cn1c(=O)c2[nH]c(C3CCCC3)nc2n(C)c1=O 1.3
CCOC(=O)[C@@H](N)CCC(=O)N[C@@H](CSCc1ccccc1)C(=O)N[C@@H](C(=O)OCC)c1ccccc1 1.3
COc1ccccc1CN[C@H]1CCCN[C@H]1c1ccccc1 0.7
CN1C(=O)c2sccc2N(C)c2nc(Nc3ccc(S(N)(=O)=O)cc3)ncc21 1.8
NCCc1cnc[nH]1 1.3
Nc1nc(OCc2cc(Br)cs2)c2[nH]cnc2n1 1.5
C=CC(N)CCC(=O)O (centres undefined) 1.5
COc1ccc2c(c1)c(CC(=O)O)c(C)n2C(=O)c1ccc(Cl)cc1 1.7
CC(C)(C)C(=O)Oc1ccc(S(=O)(=O)Nc2ccccc2C(=O)NCC(=O)O)cc1 0.7
CCOc1cc(C(=O)Nc2ccc(Cl)c(-c3nc4ccccc4[nH]3)c2)cc(OCC)c1OCC 1.7

Fold change permeability, inactive:
Nc1nc2[nH]cc(CCc3ccc(C(=O)N[C@@H](CCC(=O)O)C(=O)O)cc3)c2c(=O)[nH]1 0.9
Cc1nc(N=Nc2ccc(S(=O)(=O)O)cc2S(=O)(=O)O)c(COP(=O)(O)O)c(C=O)c1O 0.9
CC#C[C@]1(O)CC[C@H]2[C@@H]3CCC4=CC(=O)CCC4=C3[C@@H](c3ccc(N(C)C)cc3)C[C@@]21C 0.8
O=C(O)c1cc2cc(F)ccc2[nH]1 1.2
CC(=O)O[C@H]1C[C@@]2(C)[C@@H](C[C@@H](O)[C@H]3[C@@]4(C)CC[C@@H](O)[C@@H](C)[C@@H]4CC[C@@]32C)/C1=C(\CCC=C(C)C)C(=O)O 1
Cc1ccc(/C=N\NC(=O)c2n[nH]c3c2CCCC3)cc1 1.1
CC(C(=O)O)c1ccc(C(=O)c2cccs2)cc1 (centres undefined) 0.8
NC/C=C\C(=O)O 1.2
C[N+](C)(C)CCCCCC[N+](C)(C)C 1
CCN(CC)C(=O)c1ccc(O)c(OC)c1 0.8
Oc1ccc(-c2nc(-c3ccc(F)cc3)c(-c3ccncc3)[nH]2)cc1 1.1
O=c1ccc2ccc(O)c(O)c2o1 1.2
